Rows were chosen to be rich in hits. Some 10% of all compounds tested hit in one or more screens of this group.
JMJD2A Tudor = qHTS Assay for Inhibitors of JMJD2A-Tudor Domain | Lysine-specific demethylase 4A (Homo sapiens), O75164 | AlphaScreen JMJD2A-Tudor / H3K4me3 peptide binding | Potency, µM (top dose mostly 114 µM), without a hit: top-dose activity change, negative = inhibition, hits mostly inhibitors | actives 4.4% (n = 390,000) | AID 504339, 2011; further: potency means the concentration at half of the fitted maximal effect; on the % scale 0 is the no-effect control and ±100 the full control effect; nearly all actives have a fitted effect of over 50% in size
BAZ2B block = qHTS Assay for Inhibitors of BAZ2B. Bromodomain adjacent to zinc finger domain protein 2B (Homo sapiens), Q9UIF8. AlphaScreen BAZ2B-H3K14Ac peptide displacement. actives 4.4% (n = 360,000). Potency, µM (highest dose often 114 µM), for the others: top-dose activity change, negative = inhibition, hits mostly inhibitors; further: potency means the concentration at half of the fitted maximal effect; on the % scale 0 is the no-effect control and ±100 the full control effect; nearly all actives have a fitted effect of over 60% in size
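AlphaScreen luminescence quantifies BAZ2B engagement of H3K14Ac peptide; the protein and biotinylated peptide are both at 50 nM final, buffer PBS pH 7.4 with 0.01% Tween-20, all steps at room temperature.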
Six1-Eya2 inh = qHTS Assay for Inhibitors of the Six1/Eya2 Interaction; AlphaScreen GST-Six1/His-Eya2 binding, biochemical; stronger effect = lower value; activity change, % (test concentration not listed); actives 0.56% (n = 360,000); in the data active means activity change below about -65%; inconclusive means mostly about -30% to -63%; further: on the % scale 0 is the no-effect control and ±100 the full control effect
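AlphaScreen with GST-Six1 and His-Eya2 (5X mix: 250 nM and 500 nM), glutathione donor and nickel acceptor beads; buffer 50 mM Tris pH 8.0, 300 mM NaCl, 1 mM TCEP; 1 h at 37 C in the dark.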
CtBP-E1A inh = qHTS Assay for Inhibitors of the CtBP/E1A Interaction; CtBP / adenovirus E1A interaction (AlphaScreen); AlphaScreen GST-E1A/His-CtBP binding, 1536-well; stronger effect = lower value; activity change, % (test concentration not listed); actives 0.49% (n = 340,000); AID 651724, 2012; in the data active means activity change below about -65%; inconclusive means mostly about -30% to -63%; further: on the % scale 0 is the no-effect control and ±100 the full control effect
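In 5 uL wells, 23 nL compound meets equimolar GST-E1A and His-CtBP (5X stock 125 nM each) for 2 h, 37 °C. Beads (5X, 50 ug/mL) then 1 h, 37 °C, dark.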
G9a inh = qHTS Assay for Inhibitors of Histone Lysine Methyltransferase G9a; Potency, µM (series often up to 102 µM), inactives show at the top dose activity, negative = inhibition, actives largely listed as inhibitors; G9a H3K9 monomethylation, AlphaScreen, 2 h; actives 8.8% (n = 350,000); AID 504332, 2011; Histone-lysine N-methyltransferase EHMT2 (Homo sapiens), Q96KQ7; further: potency means the concentration at half of the fitted maximal effect; on the % scale 0 is the no-effect control and ±100 the full control effect; nearly all actives have a fitted effect of over 75% in size
Target sequence (Q96KQ7 913-1193 limits assumed): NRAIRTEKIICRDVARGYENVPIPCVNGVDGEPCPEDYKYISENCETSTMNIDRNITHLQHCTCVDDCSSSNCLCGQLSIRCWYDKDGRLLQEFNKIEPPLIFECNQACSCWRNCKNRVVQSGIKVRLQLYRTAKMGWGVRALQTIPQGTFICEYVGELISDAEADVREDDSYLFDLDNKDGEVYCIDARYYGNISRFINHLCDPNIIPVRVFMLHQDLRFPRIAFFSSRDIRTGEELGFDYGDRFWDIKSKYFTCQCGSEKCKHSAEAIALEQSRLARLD
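Enzyme 20 nM + cpd, 15 min RT; add b-H3K9 pep 500 nM / SAM 20 uM; 2 h RT; anti-H3K9me1 Ab 0.5 ug/mL + SA donor / anti-rabbit acceptor beads 20 ug/mL each, 10 min; AlphaScreen read.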
HP1b chromo inh = HTS for Inhibitors of HP1-beta Chromodomain Interactions with Methylated Histone Tails | Chromobox protein homolog 1 (Homo sapiens), P83916 | AlphaScreen HP1-beta / biotin-H3K9me3 peptide binding | Potency, µM (series often up to 114 µM), for inactives: at the top dose activity change, negative = inhibition, usual class: inhibitors | actives 0.56% (n = 390,000); further: potency means the concentration at half of the fitted maximal effect; nearly all actives have a fitted effect of over 70% in size
Target sequence (P83916 whole entry, looked up): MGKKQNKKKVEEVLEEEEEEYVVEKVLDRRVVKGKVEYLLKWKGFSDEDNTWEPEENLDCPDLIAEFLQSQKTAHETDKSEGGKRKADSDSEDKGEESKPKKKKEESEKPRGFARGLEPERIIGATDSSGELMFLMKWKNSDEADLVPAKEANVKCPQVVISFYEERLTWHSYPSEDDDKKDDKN
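HP1-beta protein (50 nM final) preincubated 30 min at room temperature with biotinylated H3(1-18)K9me3 peptide (50 nM) in PBS pH 7.4, 0.01% Tween-20, then compound added for 30 min. AlphaScreen streptavidin donor/nickel chelate acceptor beads (10 ug/mL final), 30 min dark, luminescence read.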
* marks the source's active call; other numbers are inactive results; ? = inconclusive; nt = no result shown; [ ] = remark or other dose. Unless noted, the call rests on the fitted dose curve; in most records, active means well fitted inhibition curve with a large enough effect; inconclusive means small, poorly fitted or top-dose-only effect; inactive means no such curve, though single readings can be large or run the other way.

SMILES	JMJD2A Tudor	BAZ2B block	Six1-Eya2 inh	CtBP-E1A inh	G9a inh	HP1b chromo inh
O=C1C[C@@H](c2ccc(O[C@@H]3O[C@H](CO)[C@@H](O)[C@H](O)[C@H]3O)cc2)Oc2cc(O)ccc21	-20%	43%	9	nt	-13%	31%
COc1cc(C(=O)NCC(=O)N/N=C/c2ccc(-c3cccc([N+](=O)[O-])c3)o2)cc(OC)c1OC	-22%	-23%	-19	0	10µM*	18%
COc1ccc(Nc2cc(C(=O)N3CCc4ccccc4C3)c3ccccc3n2)c(OC)c1	?	?	-23	-14	18µM*	4%
Cc1cc(C(=O)N2CCN(c3ccc([N+](=O)[O-])cc3)CC2)n[nH]1	-18%	-31%	20	nt	-1%	37%
O=C1c2ccccc2-c2onc3ccc(NCCCn4ccnc4)c1c23	50µM*	14µM*	-78*	14	-26%[12.7 µM]	?
CCOc1ccc(OCC)c(NC(=O)c2nnn(Cc3cc(Br)ccc3OC)c2N)c1	-22%	-28%	nt	nt	-2%[59 µM]	26%
O=c1c(C(c2ccc(O)cc2)c2c(O)nc3n(c2=O)CCS3)c(O)nc2n1CCS2	45µM*	?	-1	-9	?	8%
Nc1[nH]c(=O)ncc1F	-19%	7%	-5	3	5%[59 µM]	24%
COc1ccc(OC)c(NC(=O)C(OC(=O)CNC(=O)c2ccccc2)c2ccccc2)c1 (stereo not drawn)	-14%	nt	nt	nt	nt	nt
C=CCn1c(SCCCc2ccccc2)nc2c1c(=O)[nH]c(=O)n2C	-5%	-4%	5	-7	45µM*	11%
Cc1cc(OCCN2CCCCC2)nc2ccccc12	?	-23%	8	7	-6%[12.7 µM]	5%
CCCCN(C(=O)CSc1nnc(-c2ccccc2)n1C)c1c(N)n(Cc2ccccc2)c(=O)[nH]c1=O	-12%	1%	18	7	10µM*	20%
Cc1cc(C)c2c(=O)[nH]c(SCC(=O)Nc3ccccc3)nc2n1	-15%	2%	-5	-4	16%[59 µM]	21%
COc1ccc(-c2noc(-c3ccc(N4CCC(C)CC4)c([N+](=O)[O-])c3)n2)cc1OC	-17%	?	nt	nt	-9%[59 µM]	38%
O=C1Nc2cc(S(=O)(=O)N3CCCC3)ccc2N2CCCC12 (stereo not drawn)	-16%	?	-5	-14	22µM*	31%
COc1cc(C#Cc2c(-c3cncn3C)n(C)c3ccc(-c4ccc(OC)nc4)cc23)cc(OC)c1	14µM*	40µM*	-1	-25	-2%[0.501 µM]	-11%
CC(=O)Nc1ccc(SCC(=O)Nc2oc(C)c3c(C)n[nH]c(=O)c23)cc1	-7%	1%	-17	-3	50µM*	50%
Cc1cccc(N2C(S)=C(C#N)C(=O)NC2c2cccs2)c1 (stereo not drawn)	-12%	10%	3	-2	40µM*	26%
COc1ccc(NC(=O)C23CC4CC(C2)CC(c2ccc(C)cc2)(C4)C3)cc1	-15%	9%	35	0	11%[59 µM]	44%
Nc1cccc(S(=O)(=O)N2CCN(S(=O)(=O)c3ccc4c(c3)OCCO4)CC2)c1	-2%	nt	nt	nt	nt	nt
COc1ccc(-c2ccc3c(n2)sc2c(=O)[nH]c(=O)[nH]c23)cc1OC	nt	-38%	nt	nt	3.5µM*	nt
COc1ccccc1N1CCN(Cc2ccco2)CC1	3.2µM*	?	0	-8	?	-54%
Cc1ccc(C(=O)COC(=O)CN2C(=O)C3C4CCC(C4)C3C2=O)cc1[N+](=O)[O-] (stereo not drawn)	-24%	2%	7	1	45µM*	1%

Screening results: PubChem BioAssay, National Center for Advancing Translational Sciences (NCATS)
